Records with an inconclusive call do not appear. Active and inactive are the calls of the source. Calls follow the shape of the dose curve; as a rule, active = well fitted curve in the direction sought with a large enough effect; inconclusive = small, poorly fitted or top-dose-only effect, or another doubt; inactive = no such curve, though single readings can be large; an effect the other way counts as inactive or inconclusive.
Legend:
GB4 = assay: qHTS profiling for inhibitors of Plasmodium falciparum proliferation (AID 504749); also: nearly all actives have a fitted effect of over 60% in size; conditions: P. falciparum in erythrocytes, SYBR Green DNA, 72 h; series mostly up to 28.7 µM
In short: (§1)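 P. falciparum-infected erythrocytes (0.3% parasitemia, 2.5% hematocrit) incubated with compound 72 h at 37 C, 5% CO2. Parasite DNA detected by SYBR Green after lysis, overnight at room temperature; normalised to 0.29 uM artemisinin and DMSO.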

[1] = target: ATP-dependent 6-phosphofructokinase (Trypanosoma brucei brucei) (UniProt O15648); assay: qHTS Assay to Find Inhibitors of T. brucei phosphofructokinase: hit validation (AID 492961)
In short: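 Luminescence from ADP-Glo reports ADP generated as T. brucei PFK (1.25 nM) phosphorylates 0.5 mM fructose-6-phosphate using 0.1 mM ATP. Reactions ran 45 min at room temperature, pH 8.0.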

[2] = target: Ubiquitin carboxyl-terminal hydrolase 1 (Homo sapiens) (UniProt O94782); assay: Inhibitors of USP1/UAF1: Pilot qHTS (AID 504865);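 also: rhodamine fluorescence freed from ubiquitin-rhodamine substrate followed over time; top concentration of the series differs between compounds; nearly all actives have a fitted effect of over 35% in size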
In short: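 Enzyme-free wells gave the negative control, while test wells held 1nM USP1/UAF1 preincubated with compound for 15 min at room temperature. Ub-Rho at 150nM final started the reaction, and fluorescence at 480/540 nm was recorded kinetically.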

[3] = S16 Schwann cell PMP22 intronic element firefly luciferase assay (AID 624032); also: nearly all actives have a fitted effect of over 30% in size
In short: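 Rat S16 Schwann cells stably carrying firefly luciferase driven by a PMP22 intronic element, in 10% FBS, treated 24 h at 37 C. ONE-Glo luminescence normalized to PTC124 control and DMSO (0%); curves classed by r2, magnitude and activity.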

AA1029 = assay: qHTS profiling for inhibitors of Plasmodium falciparum proliferation (AID 504749); also: nearly all actives have a fitted effect of over 60% in size; conditions: P. falciparum in erythrocytes, SYBR Green DNA, 72 h; series mostly up to 28.7 µM
In short: as §1

C2A = assay: as above; conditions: P. falciparum in erythrocytes, SYBR Green DNA, 72 h; series mostly up to 28.7 µM
In short: as §1

CP185 = assay: as above; conditions: P. falciparum in erythrocytes, SYBR Green DNA, 72 h; series mostly up to 28.7 µM
In short: as §1

CP192 = assay: as above; conditions: P. falciparum in erythrocytes, SYBR Green DNA, 72 h; series mostly up to 28.7 µM
In short: as §1

CP194 = assay: as above; conditions: P. falciparum in erythrocytes, SYBR Green DNA, 72 h; series mostly up to 28.7 µM
In short: as §1

CP201 = assay: as above; conditions: P. falciparum in erythrocytes, SYBR Green DNA, 72 h; series mostly up to 28.7 µM
In short: as §1

CP203 = assay: as above; conditions: P. falciparum in erythrocytes, SYBR Green DNA, 72 h; series mostly up to 28.7 µM
In short: as §1

CP211 = assay: as above; conditions: P. falciparum in erythrocytes, SYBR Green DNA, 72 h; series mostly up to 28.7 µM
In short: as §1

CP238 = assay: as above; conditions: P. falciparum in erythrocytes, SYBR Green DNA, 72 h; series mostly up to 28.7 µM
In short: as §1

CP252 = assay: as above; conditions: P. falciparum in erythrocytes, SYBR Green DNA, 72 h; series mostly up to 28.7 µM
In short: as §1

CP262 = assay: as above; conditions: P. falciparum in erythrocytes, SYBR Green DNA, 72 h; series mostly up to 28.7 µM
In short: as §1

CP297 = assay: as above; conditions: P. falciparum in erythrocytes, SYBR Green DNA, 72 h; series mostly up to 28.7 µM
In short: as §1

CP329 = assay: as above; conditions: P. falciparum in erythrocytes, SYBR Green DNA, 72 h; series mostly up to 28.7 µM
In short: as §1

P93_24 = assay: as above; conditions: P. falciparum in erythrocytes, SYBR Green DNA, 72 h; series mostly up to 28.7 µM
In short: as §1

TAB109 = assay: as above; conditions: P. falciparum in erythrocytes, SYBR Green DNA, 72 h; series mostly up to 28.7 µM
In short: as §1

W2 = assay: as above; conditions: P. falciparum in erythrocytes, SYBR Green DNA, 72 h; series mostly up to 28.7 µM
In short: as §1

Measured: Potency

Ubiquitin carboxyl-terminal hydrolase 1 (Homo sapiens), sequence (O94782 whole entry, looked up): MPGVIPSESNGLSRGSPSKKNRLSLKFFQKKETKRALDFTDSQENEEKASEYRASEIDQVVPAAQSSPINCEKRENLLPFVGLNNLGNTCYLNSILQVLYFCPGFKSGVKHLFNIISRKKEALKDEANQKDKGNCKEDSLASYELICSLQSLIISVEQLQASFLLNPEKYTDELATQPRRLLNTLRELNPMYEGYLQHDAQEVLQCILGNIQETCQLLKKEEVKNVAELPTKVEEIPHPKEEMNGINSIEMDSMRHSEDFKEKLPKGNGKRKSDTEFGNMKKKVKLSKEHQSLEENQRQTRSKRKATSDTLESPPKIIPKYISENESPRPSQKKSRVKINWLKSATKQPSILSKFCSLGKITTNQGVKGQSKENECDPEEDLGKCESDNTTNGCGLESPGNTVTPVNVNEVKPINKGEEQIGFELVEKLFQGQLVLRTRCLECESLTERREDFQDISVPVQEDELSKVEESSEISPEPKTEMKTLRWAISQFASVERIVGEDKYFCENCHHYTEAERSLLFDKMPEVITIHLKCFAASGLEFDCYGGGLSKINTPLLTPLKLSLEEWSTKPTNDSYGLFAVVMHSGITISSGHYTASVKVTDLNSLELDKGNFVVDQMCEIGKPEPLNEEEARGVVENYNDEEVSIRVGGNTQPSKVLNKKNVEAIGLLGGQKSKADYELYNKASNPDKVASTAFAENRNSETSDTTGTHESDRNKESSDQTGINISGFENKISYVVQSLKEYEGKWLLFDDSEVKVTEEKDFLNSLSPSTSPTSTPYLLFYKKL
ATP-dependent 6-phosphofructokinase (Trypanosoma brucei brucei), sequence (O15648 whole entry, looked up): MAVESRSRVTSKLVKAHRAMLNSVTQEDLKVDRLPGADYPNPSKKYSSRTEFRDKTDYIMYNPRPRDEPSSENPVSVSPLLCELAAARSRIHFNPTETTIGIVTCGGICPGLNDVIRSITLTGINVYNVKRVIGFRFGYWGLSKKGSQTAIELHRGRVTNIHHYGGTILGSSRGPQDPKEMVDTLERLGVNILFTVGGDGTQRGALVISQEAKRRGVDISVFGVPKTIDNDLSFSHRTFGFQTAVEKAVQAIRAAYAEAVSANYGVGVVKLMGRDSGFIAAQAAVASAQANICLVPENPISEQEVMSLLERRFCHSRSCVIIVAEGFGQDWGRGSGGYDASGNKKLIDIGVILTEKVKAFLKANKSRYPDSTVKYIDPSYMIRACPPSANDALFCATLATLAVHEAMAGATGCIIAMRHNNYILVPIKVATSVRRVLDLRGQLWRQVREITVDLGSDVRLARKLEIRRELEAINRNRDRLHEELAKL

N[C@@H](Cc1ccccc1)C(=O)O
inactive: GB4

C[C@]12CC[C@H]3c4ccc(O)cc4CC[C@@H]3[C@H]1CC[C@@H]2OP(=O)(O)O
inactive: GB4

CC1(C)[C@@H]2CC[C@]1(C)[C@@H](OC(=O)CSC#N)C2
inactive: all assays above

COc1cccc2c1C(=O)c1c(O)c3c(c(O)c1C2=O)C[C@](O)(C(=O)CO)C[C@@H]3O[C@H]1C[C@H](N)[C@@H](O)[C@H](C)O1
not listed: GB4
inactive: all other assays above

CNc1ncncc1-c1ccc(C(=O)N(C)C)cc1
inactive: [2]
